Paper PMC5540273 (PLoS ONE, 2017)

Tests used:
Settings in all cases: concentration: 1 μM, replicates: in singlicate; n = 1
[1] = test system: CAMK2D
[2] = test system: CAMK2G
[3] = test system: CAMK4
[4] = test system: CAMKK1
[5] = test system: CAMKK2
[6] = test system: CASK
[7] = test system: T1, CDC2L1
T1 construct: gene CDK11B

[8] = test system: CDC2L2
[9] = test system: T2, CDC2L5
T2 construct: gene CDK13

[10] = test system: T3, CDK11
T3 construct: gene CDK19

[11] = test system: CDK2
[12] = test system: CDK3
[13] = test system: CDK4-cyclinD1
[14] = test system: CDK4-cyclinD3
[15] = test system: CDK4
[16] = test system: CDK5
[17] = test system: CDK7
[18] = test system: CDK8
[19] = test system: CDK9
[20] = test system: CDKL1
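Note: KINOMEscan kinase panel screen.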

SMILES	%Inh [1]	%Inh [2]	%Inh [3]	%Inh [4]	%Inh [5]	%Inh [6]	%Inh [7]	%Inh [8]	%Inh [9]	%Inh [10]	%Inh [11]	%Inh [12]	%Inh [13]	%Inh [14]	%Inh [15]	%Inh [16]	%Inh [17]	%Inh [18]	%Inh [19]	%Inh [20]
Cc1cccc(-c2nc(Nc3ccc4[nH]nnc4c3)c3ccccc3n2)n1 [GW867587]	0%	0%	0%	0%	0%	4%	0%	0%	0%	0%	0%	15%	0%	0%	0%	0%	0%	30%	0%	0%
CNc1nccc(-c2c(-c3ccc(F)cc3)ncn2C2CCN(C)CC2)n1 [SB-222903]	0%	0%	7%	0%	0%	11%	4%	13%	0%	0%	0%	0%	0%	0%	0%	0%	0%	46%	1%	13%
FC(F)(F)c1cc(Nc2nccc(-c3c(-c4ccc(Cl)cc4)nn4ncccc34)n2)ccc1Cl [GW829351]	0%	0%	0%	2%	0%	11%	0%	0%	0%	0%	0%	34%	0%	0%	0%	0%	0%	58%	0%	0%
COc1ccc(Nc2nccc(N3CCC(NC(=O)Nc4ccc5c(c4)OCO5)C3)n2)cc1 (centres unmarked) [GSK1379745]	7%	20%	0%	29%	9%	5%	0%	0%	0%	46%	73%	2%	42%	0%	32%	2%	0%	46%	0%	1%
Cn1ccc2ncnc(Nc3ccc(Oc4cccc(Cl)c4)c(Cl)c3)c21	5%	8%	0%	11%	9%	9%	22%	5%	13%	5%	0%	0%	0%	0%	0%	21%	14%	22%	15%	10%
c1ccc(-c2ccc3c(-c4ccnc(Nc5ccc6c(c5)OCCO6)n4)cnn3n2)cc1 [GW818941]	0%	10%	0%	0%	0%	0%	0%	3%	0%	9%	0%	3%	0%	0%	34%	0%	0%	11%	0%	0%
Nc1nc(-c2ccc3c(N)n[nH]c3c2)cc(N2CCCCC2)n1 [GSK2228768]	0%	25%	0%	0%	6%	15%	0%	0%	0%	0%	6%	17%	0%	0%	0%	0%	0%	0%	0%	20%
CSc1nn2c(=O)cc(N3CCOCC3)nc2n1Cc1cccc(Cl)c1Cl [GSK2347225]	21%	25%	0%	13%	23%	2%	0%	9%	0%	8%	0%	6%	0%	0%	16%	9%	0%	0%	4%	0%
Fc1cccc(COc2ccc(Nc3ncnc4cc[nH]c34)cc2Cl)c1	9%	11%	0%	11%	0%	0%	17%	11%	0%	26%	11%	6%	6%	10%	0%	21%	17%	8%	11%	2%
CCC(CC)(CC)n1cnc2c(N)ncnc21 [SKF-97620]	0%	0%	8%	0%	0%	42%	0%	0%	20%	0%	0%	3%	0%	0%	28%	5%	22%	30%	0%	13%
